KB-V1 MDR tox: qHTS assay for MDR1-selective chemotherapeutics: Primary screen using the drug-selected MDR subline cells KB-V1. KB-V1 MDR cells viability, CellTiter-Glo, 72 h. Potency, µM (top dose mostly 46.1 µM), usual class: cytotoxic. hit rate 3.4% among 400,000; note: % is set by controls: 0 for no effect and ±100 for the full control effect; nearly all actives have a fitted effect of over 60% in size
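Potencies derive from concentration-effect curves fitted to normalized luminescence (CellTiter-Glo) of KB-V1 cells treated for 72 h at 37 degrees C in phenol-red-free DMEM containing 10% FBS.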
SW480 rereplic: A quantitative high throughput screen for small molecules that induce DNA re-replication in SW480 colon adenocarcinoma cells. hit rate 1.8% among 340,000. SW480 DNA re-replication, Hoechst DNA content imaging, 48 h. Potency, µM (series often up to 46.1 µM), without a hit: at the top dose re-replication activation, most hits filed as activators; note: % of control where 0% means no effect; nearly all actives have a fitted effect of over 55% in size
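DNA re-replication was detected as more nuclei of elevated Hoechst intensity after 48 hr exposure to compound (23 nL pinned per well of 250 cells).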
HT1080 IDH1KD tx: qHTS for induction of synthetic lethality in tumor cells producing 2HG: qHTS for the HT-1080-IDH1KD cell line; HT-1080 IDH1 knockdown viability, ATP luminescence, 48 h; Potency, µM (top dose mostly 46.1 µM), for inactives: at the highest dose activity, negative = toxicity, usual class: cytotoxic; hit rate 2% among 360,000; AID 686971, 2013;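 note: 0% = DMSO wells and -100% = cell-free medium wells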
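Viability of IDH1-knockdown HT-1080 fibrosarcoma cells was assessed by CellTiter-Glo after 48 h at 37 °C with titrated compound; concentration-effect curves were classified by fit quality and response size.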
KB-3-1 tox: qHTS assay for MDR1-selective chemotherapeutics: Primary screen using the parental adenocarcinoma cell KB-3-1. KB-3-1 viability, CellTiter-Glo ATP luminescence, 72 h. Potency, µM (titrated, usually from 46.1 µM), usual class: cytotoxic. hit rate 1.4% among 400,000. AID 1347075, 2019; note: % is set by controls: 0 for no effect and ±100 for the full control effect; nearly all actives have a fitted effect of over 60% in size
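KB-3-1 parental drug-naive adenocarcinoma cells in DMEM/10% FBS, incubated 72 h at 37 C with pin-transferred compounds across a concentration series. Viability by CellTiter-Glo luminescence; concentration-response curves fitted after normalization.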
HT1080-NT tox: qHTS for induction of synthetic lethality in tumor cells producing 2HG: qHTS for the HT-1080-NT fibrosarcoma cell line. HT-1080-NT fibrosarcoma viability, CellTiter-Glo ATP luminescence, 48 h. hit rate 1.6% among 360,000. Potency, µM (titrated, usually from 46.1 µM), without a hit: at the highest dose activity, negative = less viability, actives largely listed as cytotoxic;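 note: NT is the 2HG producing partner of a matched IDH1 knockdown line; 0% = DMSO-treated cells and -100% = media-only wells without cells; nearly all actives have a fitted effect of over 55% in size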
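Luminescent CellTiter-Glo readout after 48 hours of compound exposure at 37 degrees C defined viability of HT-1080-NT cells. Activity was normalized to DMSO wells and cell-free media wells; concentration-response curves were fitted and assigned curve classes.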
MCF10A rerep: A quantitative high throughput screen for small molecules that induce DNA re-replication in MCF 10a normal breast cells | MCF 10A DNA re-replication, Hoechst nuclear intensity, 48 h | Potency, µM (top dose mostly 46.1 µM), for inactives: at the highest dose activity, positive = re-replication, usual class: activators | hit rate 2.9% among 350,000; note: % of control where 0% means no effect; nearly all actives have a fitted effect of over 50% in size
The depositor's hits bear a star; ! = a repeat was not active; [ ] = remark or other dose. Compounds with a hit are over-represented: about 8% of the library has one in this group of screens. Calls come from the whole dose curve; as a rule, active = well fitted curve in the direction sought with a large enough effect; inconclusive = small, poorly fitted or top-dose-only effect, or another doubt; inactive = no such curve, though single readings can be large; an effect the other way counts as inactive or inconclusive. Potency is the fitted concentration of half-maximal effect.

How did CCOC(=O)[C@]12Cc3ccccc3[C@H]1N(CCC(=O)OC)C(=O)c1ccccc12 do in these assays?
KB-V1 MDR tox: 5.2µM*; HT1080 IDH1KD tx: inconclusive; KB-3-1 tox: 5.2µM*; HT1080-NT tox: inconclusive

How did Clc1ccc(CC[C@H](Cn2ccnc2)Sc2c(Cl)cccc2Cl)cc1 do in these assays?
SW480 rereplic: -4%[20.6 µM]; MCF10A rerep: 11%[20.6 µM]

What do the screens show for `COC(=O)C1=C(c2ccccc2OCc2ccccc2)C[C@@H]2CC[C@H]1N2C(=O)NCCOc1ccc(OC)cc1`?
KB-V1 MDR tox: inactive; SW480 rereplic: inconclusive; HT1080 IDH1KD tx: -6%; KB-3-1 tox: inactive; HT1080-NT tox: -4%; MCF10A rerep: 6.5µM*

Results for CCOP(=O)(OCC)C(NC(=O)c1ccccc1)=C(Cl)Cl ?
KB-V1 MDR tox: inactive; SW480 rereplic: inconclusive; HT1080 IDH1KD tx: -2%; KB-3-1 tox: inactive; HT1080-NT tox: 13%; MCF10A rerep: -57%

How did O=c1[nH]c2ccccc2n1CCCN1CCC(n2c(=O)[nH]c3cc(Cl)ccc32)CC1 do in these assays?
KB-V1 MDR tox: inactive; SW480 rereplic: 1%; HT1080 IDH1KD tx: -27%; KB-3-1 tox: inactive; HT1080-NT tox: -1%; MCF10A rerep: inconclusive

How did CC(C)C12CN3CC(C(C)C)(CN(C1)C3c1ccccn1)C2=O (configuration not stated) do in these assays?
KB-V1 MDR tox: inactive; KB-3-1 tox: inactive

Results for CCOC(=O)C1=C(NC(=S)NC(=O)c2ccccc2)c2ccccc2CC12CCCC2 ?
KB-V1 MDR tox: inconclusive; SW480 rereplic: inconclusive; HT1080 IDH1KD tx: inconclusive; KB-3-1 tox: inconclusive; HT1080-NT tox: inconclusive; MCF10A rerep: 12µM*

What do the screens show for `CCC(=C(c1ccc(O)cc1)c1ccc(OCCN(C)C)cc1)c1ccccc1`?
KB-V1 MDR tox: inactive; HT1080 IDH1KD tx: 0%; KB-3-1 tox: inactive; HT1080-NT tox: 0%

How did Clc1cccc(N2Cc3ccccc3-n3nncc3C2)c1 do in these assays?
KB-V1 MDR tox: inactive; HT1080 IDH1KD tx: inconclusive; KB-3-1 tox: inactive; HT1080-NT tox: -23%

What do the screens show for `CC(=O)OC1CC(OC2C(O)CC(OC3C(O)CC(OC4CCC5(C)C(CCC6C5CCC5(C)C(C7=CC(=O)OC7)CCC65O)C4)OC3C)OC2C)OC(C)C1OC1OC(CO)C(O)C(O)C1O` (configuration not stated)?
KB-V1 MDR tox: 0.41µM*; SW480 rereplic: 0.92µM*; HT1080 IDH1KD tx: 0.052µM*; KB-3-1 tox: inconclusive; HT1080-NT tox: 0.082µM*; MCF10A rerep: 15%

Results for CN(CCS(=O)(=O)c1ccc(Cl)cc1)Cc1cccnc1 ?
KB-V1 MDR tox: inactive; SW480 rereplic: inconclusive; HT1080 IDH1KD tx: -21%; KB-3-1 tox: inactive; HT1080-NT tox: 5%; MCF10A rerep: 21µM*

Results for C[C@@H]1CC[C@H]2[C@@H](C)C(=O)O[C@@H]3O[C@@]4(C)CC[C@@H]1[C@]32OO4 ?
KB-V1 MDR tox: inconclusive; SW480 rereplic: inconclusive; HT1080 IDH1KD tx: -13%; KB-3-1 tox: inactive; HT1080-NT tox: -2%; MCF10A rerep: -14%

Results for Cc1ccc(Cn2cccc(C(=O)Nc3nnc(C)s3)c2=O)cc1 ?
KB-V1 MDR tox: inactive; KB-3-1 tox: inconclusive

How did CC1=CC2OC3CC4OC(=O)C=CC=CC(C(C)O)OCC(O)C(C)CC(=O)OCC2(CC1O)C4(C)C31CO1 (configuration not stated) do in these assays?
KB-V1 MDR tox: inconclusive; SW480 rereplic: 14%; KB-3-1 tox: 0.0092µM*; HT1080-NT tox: 0.046µM*; MCF10A rerep: 48%

Results for N#CC(C#N)=NNc1ccc([N+](=O)[O-])cc1 ?
KB-V1 MDR tox: inactive; SW480 rereplic: inconclusive; HT1080 IDH1KD tx: 16µM*; KB-3-1 tox: inactive; HT1080-NT tox: 21µM*; MCF10A rerep: 18µM*

Results for C=CC[C@]1(O)CCC2C3CCC4=CCCCC4C3CCC21C (some centres not stated) ?
SW480 rereplic: 5%; MCF10A rerep: 19µM*

How did CCOC(=O)[C@]12Cc3cc(C)ccc3[C@H]1N(CCC(=O)OC)C(=O)c1cc(OC)ccc12 do in these assays?
KB-V1 MDR tox: 21µM*; HT1080 IDH1KD tx: 18µM*; KB-3-1 tox: 18µM*; HT1080-NT tox: 23µM*

How did Nc1ncnc2c1ccn2[C@@H]1O[C@H](CO)[C@@H](O)[C@H]1O do in these assays?
KB-V1 MDR tox: 0.21µM*; SW480 rereplic: inconclusive; HT1080 IDH1KD tx: 0.82µM*; KB-3-1 tox: 0.18µM*; HT1080-NT tox: 0.65µM*; MCF10A rerep: inconclusive

Results for Cc1cc(O)c2c(c1)C(=O)C13C(=C2O)C(=O)[C@H]2[C@@H](O)[C@@H]1[C@H]1[C@H](O)[C@@H]3C(=O)C3=C(O)c4c(O)cc(C)cc4C(=O)C312 (some centres not stated) ?
KB-V1 MDR tox: inactive; SW480 rereplic: -11%; HT1080 IDH1KD tx: 5.2µM*; KB-3-1 tox: 9.2µM*; HT1080-NT tox: 0.58µM*; MCF10A rerep: -40%

How did CN(CC(=O)Nc1ccc(N2CCOCC2)cc1)CC(=O)Nc1cccc(C#N)c1 do in these assays?
KB-V1 MDR tox: inactive; SW480 rereplic: inconclusive; HT1080 IDH1KD tx: 0%; KB-3-1 tox: inactive; HT1080-NT tox: -6%; MCF10A rerep: 16%

How did CCCC12CN3CC(C)(CN(C1)C3c1c(C)[nH]c(=O)[nH]c1=O)C2=O (configuration not stated) do in these assays?
KB-V1 MDR tox: inactive; KB-3-1 tox: inactive

From PubChem
